# Sampled rows, rich in hits. Any-hit rate of the full collection: about 3.2%.
# TMEM16A inh: blocks the mouse calcium-activated chloride channel TMEM16A; Q8BHY3; HEK293 TMEM16A/YFP iodide influx fluorescence, ionomycin; normalized B-score (activity score, 25-100; higher = stronger inhibition) at 10 µM; hit rate 1.2% among 310,000; AID 588511;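 active means ratio plate-corrected score three or more library SD toward inhibition, starting fluorescence score within five deviations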;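 further: score derived from kinetic fluorescence span divided by baseline fluorescence per well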
# CHT PAM: allosterically activates the human high affinity choline transporter. CHT-expressing cells, membrane potential dye, choline EC20; active compounds read high; LV-AA mutant CHT in HEK293 cells. B-score at 10 µM. hit rate 0.49% among 310,000. AID 488977;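 active means initial fluorescence not abnormally high and integrated response B-score, plate-corrected, over 3 SD above library mean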
# PHOSPHO1 inh: inhibitors of human PHOSPHO1 phosphatase; recombinant PHOSPHO1, absorbance phosphatase assay; inhibition, % at 13.3 µM; Q8TCT1; hit rate 1.1% among 290,000; in the data active means inhibition above about 60%
# Target sequence (Q8TCT1 whole entry, looked up): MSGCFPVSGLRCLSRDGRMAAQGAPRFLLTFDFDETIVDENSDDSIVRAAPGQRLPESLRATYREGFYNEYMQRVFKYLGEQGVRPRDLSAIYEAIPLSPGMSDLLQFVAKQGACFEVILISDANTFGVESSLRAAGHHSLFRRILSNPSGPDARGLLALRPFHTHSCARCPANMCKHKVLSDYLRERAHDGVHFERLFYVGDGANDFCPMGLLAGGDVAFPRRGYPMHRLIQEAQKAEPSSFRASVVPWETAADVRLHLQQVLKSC
# CHT inh: inhibits the human high affinity choline transporter; Q9GZV3; CHT-expressing cells, membrane potential dye, choline response; active compounds read low; B-score at 10 µM; hit rate 0.86% among 310,000; AID 488975;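 active means B-score over 3 SD under the library average, and starting fluorescence ratio not unusually high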;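 further: choline stimulus applied at its EC90 after an EC20 pre-addition; B-score computed on integrated fluorescence ratio after choline addition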
# TMEM16A act: mouse TMEM16A channel activation, primary screen; Q8BHY3; HEK293 TMEM16A/YFP-H148Q/I152L, iodide quench fluorescence; active compounds read low; B-score at 10 µM; hit rate 0.3% among 340,000;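 active means fluorescence-ratio B-score plate-corrected deviation score at least 3 library SD below zero, with starting fluorescence score within 5 deviations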;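 further: channel opened by trigger with iodide after compound preincubation; score built on the fluorescence ratio of max minus min over baseline; more negative score means more quench and so TMEM16A activation or potentiation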
# HDAC3 inhib: blocks human histone deacetylase 3; O15379; inhibition, % at 8.3 µM; recombinant HDAC3, fluorogenic peptide/trypsin coupled, fluorescence; hit rate 0.15% among 320,000; in the data active means inhibition above about 26%, passing the limit was not always enough
# CHT act confirm: confirmation of human choline transporter (CHT) activators | shares compounds with CHT PAM | CHT-expressing cells, membrane potential dye fluorescence (FDSS); % of choline EC20–EC90 response window; HEK293 expressing CHT LV-AA mutant; choline added at its EC20 | activation, % at 10 µM | hit rate 91% among 2,500;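 active means primary screen active, with duplicate mean activation above negative control mean plus 3 SD, cut at about 11% in these data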
# HEK293 MP dye: counter-screen for CHT activators: effect in parental HEK293 cells; ratio readout change at 10 µM, hits read low; shares compounds with CHT PAM; AID 623908; membrane potential dye fluorescence (FDSS); measured after EC20 choline addition; hit rate 62% among 2,500;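 active means duplicate-averaged ratio beyond 3 SD from buffer wells, up or down, though filed actives are nearly all decreases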
# An asterisk follows results filed as active; i = inactive; x = no result shown.
SMILES,TMEM16A inh,CHT PAM,PHOSPHO1 inh,CHT inh,TMEM16A act,HDAC3 inhib,CHT act confirm,HEK293 MP dye
C=C1C(O)(c2ccccc2)C2CC[N+]1(C)CC2 (stereo unspecified),i,i,-71,i,i,-2,x,x
CN1CCN(c2ccc([N+](=O)[O-])c(NCc3ccco3)c2)CC1,i,i,1,i,i,3,x,x
CC(=O)N(C)CC#CCN1CCCC(CO)C1 (stereo unspecified),i,i,x,i,i,13,x,x
CCOc1ccc(N=Cc2c(O)n(-c3ccc(C)c(C)c3)c(=O)[nH]c2=O)cc1,i,i,18,i,i,-3,x,x
CN1CCN(C(=O)OC2c3nccnc3C(=O)N2c2ccc(Cl)cn2)CC1 (stereo unspecified),i,9.8*,-4,i,x,7,68*,-60*
Cc1cc(N2CCN(C)CC2)nc2ccccc12,i,7*,18,i,i,2,49*,-51*
Cn1c(O)c(/C=N/c2ncccn2)c(=O)n(C)c1=O,i,i,19,i,i,8,38*,-36*
CN1CCN(c2nc(N(C)C)oc(=O)c2C#N)CC1,i,i,20,i,i,-5,54*,-47*
CNc1cc(N2CCNCC2)ccc1[N+](=O)[O-],i,i,51,i,i,4,39*,-49*
CN(C)c1cc[n+](CC(O)C[n+]2ccc(N(C)C)cc2)cc1,i,7.7*,x,i,i,12,35*,-71*
CC[n+]1c(/C=C/N(C)c2ccccc2)sc2ccc(Cl)cc21,i,i,12,i,i,1,15*,-39*
Fc1ccc(C[n+]2c(-c3ccccc3)cc(-c3ccccc3)cc2-c2ccccc2)cc1,i,8.2*,x,i,x,-12,32*,i
Cc1c(C(=O)C(=O)N2CCOCC2)c2ccccc2n1Cc1ccccc1,i,i,53,i,i,x,x,x
COc1ccc2c3c([nH]c2c1)C(C)=NCC3,i,i,4,i,i,-13,33*,-43*
CSc1nc(N2CCN(C)CC2)c2ccccc2n1,i,6.3*,41,i,i,2,47*,-68*
CCCC1(CCO)C(=O)NC(=S)NC1=O,x,x,x,x,i,x,x,x
COC(=O)C1=C(c2ccc(OC)c(OC)c2)C[C@@H]2CC[C@H]1N2C(=O)N1CCc2cc(OC)c(OC)cc2C1,x,x,x,x,i,-3,x,x
NC(N)=Nc1ccc2[nH]c3c(c2c1)C[C@@]1(O)[C@H]2Cc4ccc(O)c5c4[C@@]1(CCN2CC1CC1)[C@H]3O5,i,8.3*,x,i,i,60*,12*,-33*
Oc1ccc(-[n+]2c(-c3ccccc3)cc(-c3ccccc3)cc2-c2ccccc2)cc1,i,9.8*,x,i,i,7,80*,-26*
Cc1ccc(-c2cc(-c3ccccc3)cc(-c3ccccc3)[n+]2-c2ccccc2C(=O)O)cc1,i,i,x,i,i,-26,x,x
Cc1cc(Cl)ccc1OCC(=O)N1CCN(C)CC1,i,i,-2,i,i,0,x,x
O=C(C[N+]12CCC(CC1)C(C(O)(c1ccccc1)c1ccccc1)C2)c1ccc(Br)cc1 (stereo unspecified),i,i,20,i,i,4,30*,-22*
Nc1c(C(=O)NCc2ccco2)c2nc3ccccc3nc2n1CCN1CCOCC1,i,6.4*,22,i,i,-35,20*,-21*
CCC1(Cc2ccccc2)C(=O)NC(=S)N(C)C1=O (stereo unspecified),x,x,x,x,i,x,x,x
O=C([O-])c1ccc(-[n+]2c(-c3ccccc3)cc(-c3ccccc3)cc2-c2ccccc2)cc1,i,i,x,i,i,18,x,x
CN1CCc2nc(SCc3ccccc3Br)c(C#N)cc2C1,i,i,-23,i,i,-4,x,x
